Compound activity: PubChem BioAssay, National Center for Advancing Translational Sciences (NCATS)
The list is not random: actives were taken first. Their share in the collection is about 8.9%.
HPGD inh: qHTS Assay for Inhibitors of HPGD (15-Hydroxyprostaglandin Dehydrogenase). 15-hydroxyprostaglandin dehydrogenase [NAD(+)] (Homo sapiens), P15428. purified HPGD, NADH fluorescence kinetic, PGE2 substrate. hit rate 4.3% among 150,000. AID 894, 2007. Potency, µM, usual class: inhibitors; active = well fitted inhibition curve with a large enough effect, not every such curve was filed as active; inconclusive = small, poorly fitted or top-dose-only effect, or another doubt; inactive = no such curve, though single readings can be large or run the other way
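NADH formation kinetics: reaction with 30 uM PGE2 and 1 mM NAD+ (final), 20 nM enzyme, Tris-HCl pH 8 with Tween 20, after 15 min compound preincubation at room temperature. Fluorescence change, last versus first of five reads.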
ALOX12 inhib: qHTS Assay for Inhibitors of 12-hLO (12-human lipoxygenase). purified 12-hLO, xylenol orange hydroperoxide absorbance. AID 1452, 2008. hit rate 0.12% among 150,000. Potency, µM (doses to about 57.1 µM), most hits filed as inhibitors; also: nearly all actives have a fitted effect of over 55% in size
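Purified human 12hLO (150 nM), preincubated 15 min with compound, then 40 uM arachidonic acid for 30 min, room temperature, Hepes pH 7.0 with 0.01% Triton X-100. Hydroperoxide detected by ferrous iron/xylenol orange; 573/405 nm absorbance ratio gives reaction progress.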
ALDH1A1 block: qHTS Assay for Inhibitors of Aldehyde Dehydrogenase 1 (ALDH1A1); Aldehyde dehydrogenase 1A1 (Homo sapiens), P00352; Purified ALDH1A1, NADH fluorescence, propionaldehyde substrate; Potency, µM (doses to about 75.3 µM), actives largely listed as inhibitors; hit rate 7.3% among 220,000; active = well fitted inhibition curve with a large enough effect, not every such curve was filed as active; inconclusive = small, poorly fitted or top-dose-only effect, or another doubt; inactive = no such curve, though single readings can be large or run the other way
Target sequence (P00352 whole entry, looked up): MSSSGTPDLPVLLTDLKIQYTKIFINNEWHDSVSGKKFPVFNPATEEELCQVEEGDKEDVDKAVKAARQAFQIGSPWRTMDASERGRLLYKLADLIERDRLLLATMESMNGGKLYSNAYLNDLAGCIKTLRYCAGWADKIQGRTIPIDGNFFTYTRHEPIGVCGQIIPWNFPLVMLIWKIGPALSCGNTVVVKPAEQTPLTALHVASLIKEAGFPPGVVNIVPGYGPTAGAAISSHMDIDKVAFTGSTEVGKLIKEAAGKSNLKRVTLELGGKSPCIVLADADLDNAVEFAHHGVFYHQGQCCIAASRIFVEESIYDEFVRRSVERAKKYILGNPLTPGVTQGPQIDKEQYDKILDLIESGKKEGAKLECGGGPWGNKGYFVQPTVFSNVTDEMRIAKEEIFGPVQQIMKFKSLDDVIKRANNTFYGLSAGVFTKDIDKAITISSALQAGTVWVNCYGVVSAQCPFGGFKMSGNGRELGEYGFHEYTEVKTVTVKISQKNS
IMPase cell inh: qHTS Assay for Identifying the Cell-Membrane Permeable IMPase Inhibitors; Inositol monophosphatase 1 (Rattus norvegicus), P97697; CHO-M1 cells, IP1 accumulation, HTRF TR-FRET ratio; inhibition (IP1 accumulation), % at 46.1 µM; 120,000 tested, under 10 active; AID 901, 2007; active = well fitted curve in the direction sought with a large enough effect in the signal ratio, not every such curve was filed as active; inconclusive = small, poorly fitted or top-dose-only effect, or a change in a side signal; inactive = no such curve, though single readings can be large or run the other way; the % refers to the signal ratio;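 also: cells stimulated with carbachol in lithium chloride buffer; higher means more IMPase inhibition seen as more IP1 and lower FRET ratio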
Target sequence (P97697 whole entry, looked up): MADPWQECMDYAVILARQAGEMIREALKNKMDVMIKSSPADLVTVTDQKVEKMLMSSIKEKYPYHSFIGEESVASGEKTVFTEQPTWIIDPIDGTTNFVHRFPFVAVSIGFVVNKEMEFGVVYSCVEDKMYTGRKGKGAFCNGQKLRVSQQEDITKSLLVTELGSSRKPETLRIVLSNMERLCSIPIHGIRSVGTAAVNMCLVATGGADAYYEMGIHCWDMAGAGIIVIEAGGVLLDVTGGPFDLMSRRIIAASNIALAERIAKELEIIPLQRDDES
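Cellular IMPase inhibition is scored as a rise in cytosolic IP1, detected by competitive TR-FRET between d2-labelled IP1 and a europium anti-IP1 antibody. M1-expressing CHO cells were stimulated with carbachol for 30 min at 37C, with lithium (50 mM LiCl) present in the buffer.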
IMPase Li inh: qHTS Assay for Identifying the Cell-Membrane Permeable IMPase Inhibitors: Potentiation with Lithium; CHO-M1 cells, IP1 TR-FRET (IP-One), carbachol + lithium; hit rate 0.35% among 210,000; Potency, µM (top dose mostly 59.4 µM), most hits filed as inhibitors;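 also: IP1 builds up when IMPase is blocked and the TR-FRET signal falls; nearly all actives have a fitted effect of over 50% in size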
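CHO cells stably expressing M1 receptor (2000/well, cultured 16–30 h) treated 30 min at 37C with compound plus low lithium. Cytosolic IP1 by TR-FRET (665/620 ratio and 620 channel) after 10 min lysis; AC50 by Hill fit.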
NPSR antag: qHTS Assay for Antagonists of the Neuropeptide S Receptor: cAMP Signal Transduction; hit rate 1% among 220,000; Q6W5P4; Potency, µM (series often up to 38.3 µM), usual class: inhibitors; CHO-NPSR cells, cAMP TR-FRET, antagonist mode; also: nearly all actives have a fitted effect of over 50% in size
Hits are given with their value; 0 = inactive; ? = inconclusive; - = no result given; [ ] = another dose, or the depositor's remark. Unless noted, calls follow the shape of the dose curve; as a rule, active = well fitted curve in the direction sought with a large enough effect; inconclusive = small, poorly fitted or top-dose-only effect, or another doubt; inactive = no such curve, though single readings can be large; an effect the other way counts as inactive or inconclusive.

SMILES | HPGD inh | ALOX12 inhib | ALDH1A1 block | IMPase cell inh | IMPase Li inh | NPSR antag
NC(=O)c1ccccc1NC(=S)NC(=O)CCc1ccccc1 | 28.2µM | 0 | 12.6µM | - | 0 | 0
Cc1ccc(Sc2ccc(NC(=O)CCl)cc2)cc1C | ? | 0 | 2µM | - | 0 | 0
CCC(=O)NCC(c1ccco1)N1CCN(c2ccc(OC)cc2)CC1 (stereo not drawn) | - | - | 0 | - | 0 | 0
COc1ccccc1C(=O)NCc1ccc2c(c1)OCO2 | 14µM | 0 | 0 | 0 | 0 | 0
CN(Cc1ccco1)c1ccnc(-c2ccoc2)n1 | 0 | 0 | ? | - | 0 | -
O=C(c1cccc(F)c1)N1CCC[C@@]2(CCN(Cc3ccncc3)C2)C1 | ? | 0 | ? | - | 0 | -
CNc1sc(C(=O)c2cccs2)c(N)c1-c1nc2ccccc2s1 | 15.8µM | 0 | 1.78µM | 0 | 0 | 3.16µM
Cc1ccc(S(=O)(=O)Cn2nnnc2C(C)N2CCN(C(=O)c3ccco3)CC2)cc1 (stereo not drawn) | 0 | 0 | 25.1µM | 0 | 0 | 0[7.67 µM]
CCOC(=O)C1CCN(C(c2cc3c(C)ccc(C)c3[nH]c2=O)c2nnnn2C2CCCCC2)CC1 (stereo not drawn) | 0 | 0 | ? | 0 | 0 | 0
COc1ccc(NS(=O)(=O)c2cc(S(C)(=O)=O)ccc2C)cc1 | 0 | 0 | 28µM | - | 0 | 0
N#CCSc1nc2cc(C(=O)N3CCCC3)ccc2c(=O)n1Cc1ccccc1 | 0 | 0 | 2.8µM | 0 | ? | 0
COc1ccccc1NC(=O)NCCN1CCN(C(=O)Nc2ccccc2OC)CC1 | - | - | 0 | - | 0 | 0
S=c1nc(C2CC2)[nH]c2ccccc12 | 16µM | 0 | 13µM | 0 | ? | 0
O=C(CCN1CCOCC1)Nc1ccc2c(c1)N(C(=O)CN1CCOCC1)c1ccccc1CC2 | 0 | 0 | 0 | 0 | 0 | 0
COc1ccc(OC)c(NC(=O)c2ccc3nc(-c4ccccc4)c(-c4ccccc4)nc3c2)c1 | 0 | 0 | 10µM | 0 | 0 | 0
CCOc1ccc(NC(=O)Cn2nnc(C(=O)NCc3ccco3)c2N)cc1 | 0 | 0 | 0 | 0 | 0 | 0
O=C(/C=C/c1ccccc1)/C=C/c1ccccc1 | 0 | 0 | 32µM | - | 0 | 0
COc1cc2[nH]c(=O)n(Cc3ccccc3Cl)c(=O)c2cc1OC | 0 | 0 | ? | 0 | 0 | 0
CC1CCCN(C(=O)COc2ccc(NC(=O)c3cccs3)cc2)C1 (stereo not drawn) | - | - | 0 | - | 0 | 0
CC1(C)CC(=O)c2sc(NC(=O)C3CC3)nc2C1 | 0 | 0 | 11µM | 0 | 0 | 0
CC(=O)NC(=S)Nc1ccc(S(=O)(=O)N(C)Cc2ccccc2)cc1 | - | - | ? | - | 0 | ?
O=C(c1ccco1)N1CCC2(CC1)CCN(c1ccc(-c3ccccc3)cc1)CC2 | 0 | 0 | 0 | - | 0 | -
Cc1cc(C)c(OCC(=O)Nc2ccc3c(c2)OCO3)cc1C | 0 | 0 | ? | 0 | 10µM | 0
Cc1onc(-c2ccccc2)c1C(=O)N1CCC(C)CC1 | 0 | 0 | 0 | 0 | 0 | 0
O=C(C(=O)N1CCN(c2cccc(Cl)c2)CC1)N1CCCCC1 | - | - | 0 | - | 0 | 0
SMILES | HPGD inh | ALOX12 inhib | ALDH1A1 block | IMPase cell inh | IMPase Li inh | NPSR antag
CC(=O)Nc1ccc(S(=O)(=O)NCc2ccc(C(=O)NCCN3CCCCCC3)cc2)cc1 | 0 | 0 | 0 | 0 | 0 | 0
Cc1ccnc(SCC(=O)N2CCN(c3ccccc3)CC2)n1 | 0 | 0 | ? | 0 | 0 | 0
Cc1oc(-c2ccccc2Cl)nc1CSc1nc2c(c(=O)[nH]1)CCC2 | 2.8µM | 0 | 0 | - | 0 | 0
COc1ccc(N2CCN(C(c3cc4cc(C)ccc4[nH]c3=O)c3nnnn3Cc3ccccc3)CC2)cc1 (stereo not drawn) | 0 | 0 | 14µM | 0 | 0 | 0
COc1cc([N+](=O)[O-])ccc1NC(=O)Cc1ccccc1 | - | - | 0 | - | 0 | 0
CN(C)c1ccnc(Oc2ccc(C(C)(C)C)cc2)c1C#N | 35µM | 0 | ? | 0[1.84 µM] | 0 | ?
CN(CCc1ccccn1)C(=O)CC1C(=O)NCCN1Cc1ccccc1C(F)(F)F (stereo not drawn) | - | - | ? | - | 0 | 0
CCn1c(CNc2ccc(C)cc2C)nnc1SCC(=O)N1CCCc2ccccc21 | 0 | 0 | 7.1µM | 0 | 0 | 0
C=CCn1c(-c2ccc(Cl)cc2)c[nH]c1=S | 11µM | 0 | 1.4µM | 0 | 0 | 0
O=[n+]1c2c(n([O-])c3cc(F)c(F)cc31)CCCC2 | 18µM | 0 | ? | 0 | 0 | 0
O=c1c(O)c(-c2ccc(O)c(O)c2)oc2c(OC3OC(CO)C(O)C(O)C3O)c(O)cc(O)c12 (stereo not drawn) | 28µM | 0 | ? | - | 0 | -
O=C(Nc1ccc(N2CCN(c3ccc(O)cc3)CC2)cc1)Oc1ccccc1 | 0 | 0 | 11µM | 0 | 0 | 0
O=Cc1ccccc1Oc1ccccc1 | 0 | 0 | 0 | 0 | 0 | 0
CCCCn1c(SCC(=O)Nc2nnc(C)s2)nnc1-c1ccoc1C | 0 | 0 | 0 | 0 | 0 | 0
CCOC(=O)CSc1nc2ccc(N)cc2s1 | ? | 0 | 20µM | 0 | 0 | 0
O=C(NNC(=O)C1[C@H]2CCCC[C@@H]12)c1ccc(=O)oc1 (stereo partly drawn) | - | - | - | - | - | 0[7.67 µM]
O=C(CNC(=O)c1cccs1)OCC(=O)c1ccccc1Cl | - | - | 0 | - | 0 | 0
COc1ccccc1NC(CC(=O)c1ccccc1)C(=O)OCC(=O)c1ccc(C)c(C)c1 (stereo not drawn) | 0 | 0 | 7.1µM | 0 | 0 | 0
O=C1CSC(=S)N1c1cccnc1 | 0 | 0 | ? | 0 | 0 | 0
O=c1cc(CN2CCN(c3ccccc3F)CC2)c2cc(O)c(-c3ccccc3)cc2o1 | 0 | 0 | 28µM | - | 0 | 0
Cc1ccc(-c2nnn(CCC(=O)NC(C)(C)C)n2)cc1 | 0 | 0 | 0 | 0 | 0 | 0
Cc1cccc(OC(=O)n2c(=S)oc3cc(Cl)ccc32)c1 | 0 | 0 | 3.5µM | 0 | 0 | 0
CN(Cc1ccco1)C(=O)C(Cc1ccccc1)NS(=O)(=O)c1ccc2c(c1)CCC(=O)N2 (stereo not drawn) | 0 | 0 | 25µM | 0 | ? | 0
COCc1cc(C)nc(SCC[N+](C)(C)CC(=O)c2ccc(Br)cc2)c1C#N | - | - | 7.9µM | - | 0 | 0
Cc1nc(N2CCCCC2)sc1C(=O)c1ccc(Cl)c([N+](=O)[O-])c1 | - | - | 7.94µM | - | 0 | ?
O=C(CCN1C(=O)C2C3CCC(C3)C2C1=O)Nc1ccc([N+](=O)[O-])cc1 (stereo not drawn) | - | - | 3.5µM | - | 0 | 0
